In article PMC7826789 (International Journal of Molecular Sciences, 2021):

Key:
Conditions in all cases: Compound Concentration (nM):1000
[1] = system: EPHB2
[2] = system: EPHB3
[3] = system: EPHB4
[4] = system: EPHB6
[5] = system: ERBB2
[6] = system: ERBB3
[7] = system: ERBB4
[8] = system: T1, ERK1
T1 construct: gene MAPK3

[9] = system: T2, ERK2
T2 construct: gene MAPK1

[10] = system: T3, ERK3
T3 construct: gene MAPK6
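Note: KINOMEscan scanMAX binding as percent activity remaining versus control; lower means stronger binding.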

Row | Compound | Percent Control [1] | Percent Control [2] | Percent Control [3] | Percent Control [4] | Percent Control [5] | Percent Control [6] | Percent Control [7] | Percent Control [8] | Percent Control [9] | Percent Control [10]
1 | Cc1cc(O)cc(C)c1/C=C/c1cncc(C(N)=O)c1 [GW435821X] | 100% | 100% | 100% | 6.6% | 61% | 43% | 100% | 100% | 100% | 100%
2 | Cl.O=S1CCN(Cc2ccc(-c3ccc4ncnc(Nc5ccc(OCc6ccccc6)c(F)c5)c4c3)o2)CC1 [GW576924A] | 100% | 100% | 100% | 100% | 0% | 58% | 22% | 100% | 100% | 100%
3 | CCn1c(-c2nonc2N)nc2c(C#CC(C)(C)O)nc(OCCNC)cc21.Cl [GSK949675] | 94% | 100% | 100% | 90% | 57% | 79% | 100% | 93% | 90% | 100%
4 | COc1ccc2c(-c3ccnc(Nc4cccc(OC(F)(F)F)c4)n3)cnn2n1 [GW810372X] | 100% | 100% | 100% | 83% | 100% | 65% | 100% | 100% | 100% | 100%
5 | O=C1Nc2ccc(C(=O)c3ccco3)cc2C1=Cc1cc(Cl)c(O)c(Cl)c1 [GW406108X] | 100% | 89% | 98% | 63% | 83% | 87% | 100% | 100% | 94% | 94%
6 | C[C@@H](Oc1cc(-n2cnc3ccc(OC4CCN(C)CC4)cc32)sc1C(N)=O)c1ccccc1Cl [GSK579289A] | 77% | 95% | 100% | 75% | 79% | 85% | 90% | 59% | 100% | 97%
7 | NS(=O)(=O)c1ccc(N/N=C2\C(=O)Nc3ccc(C(=O)NCCc4c[nH]cn4)cc32)cc1 [GW300660X] | 100% | 100% | 100% | 37% | 57% | 86% | 100% | 100% | 100% | 100%
8 | COc1ccc2[nH]c3c4[nH]c5ccc(OC)cc5c4c4c(c3c2c1)C(=O)NC4=O [GW296115X] | 84% | 85% | 84% | 7.3% | 100% | 85% | 59% | 85% | 76% | 84%
9 | COc1cc(/C=N/Nc2ncnc3[nH]ncc23)ccc1O [GW578748X] | 100% | 100% | 100% | 1.6% | 57% | 64% | 100% | 100% | 100% | 57%
10 | COc1cc(C)c(N(C)C(=O)CN(C)C)cc1Nc1nc(Nc2cccc(F)c2C(N)=O)c2cc[nH]c2n1 [GSK2219385] | 100% | 93% | 100% | 74% | 94% | 57% | 86% | 65% | 100% | 90%
11 | COc1cccc(-c2c[nH]c3c(N/N=C/c4ccncc4)ncnc23)c1 [GW814408X] | 100% | 100% | 100% | 2.7% | 63% | 13% | 88% | 100% | 100% | 19%
12 | Nc1ncnc2occ(-c3ccc(NC(=O)Nc4cc(C(F)(F)F)ccc4F)cc3)c12 [GW770249X] | 11% | 31% | 36% | 0.5% | 67% | 91% | 100% | 100% | 100% | 100%
13 | COC(=O)Nc1nc2ccc(Oc3ccc(NC(=O)Nc4cc(C(F)(F)F)ccc4F)cc3)cc2s1.Cl [GW693917A] | 34% | 81% | 59% | 9.4% | 100% | 45% | 100% | 100% | 100% | 66%
14 | CCS(=O)(=O)c1ccc(OC)c(Nc2ncc(-c3cccc(F)c3)o2)c1 [GW621970X] | 100% | 100% | 99% | 1.6% | 88% | 53% | 100% | 100% | 100% | 100%
15 | COc1ccc(COc2ccc(Cc3cnc(N)nc3N)cc2OC)cc1 [GW632580X] | 81% | 73% | 92% | 100% | 94% | 85% | 100% | 95% | 92% | 87%
16 | Cl.c1ccc(Cc2nc3ccc(Nc4ncnc5ccccc45)cc3[nH]2)cc1 [GR269666A] | 100% | 100% | 100% | 81% | 0% | 20% | 1.8% | 100% | 100% | 100%
17 | Cl.O=C(Nc1ccc(Oc2ccc3[nH]c(NC(=O)c4ccccc4)nc3c2)cc1)Nc1cc(C(F)(F)F)ccc1F [GW709042A] | 76% | 90% | 84% | 28% | 92% | 70% | 100% | 100% | 100% | 84%
18 | CC(C)COC(=O)c1ccc2c(c1)/C(=C/Nc1ccc(S(N)(=O)=O)cc1)C(=O)N2 [GW416981X] | 100% | 100% | 100% | 100% | 26% | 81% | 50% | 100% | 100% | 100%
19 | NS(=O)(=O)c1ccc(N/N=C2\C(=O)Nc3ccc(Cl)cc32)cc1 [GW280670X] | 100% | 100% | 100% | 82% | 81% | 72% | 100% | 100% | 100% | 100%
20 | C/C(Nc1ccc(S(N)(=O)=O)cc1)=C1/C(=O)Nc2ccccc21 [GW335962X] | 100% | 89% | 86% | 93% | 100% | 74% | 100% | 91% | 100% | 93%

Row | Compound | Percent Control [1] | Percent Control [2] | Percent Control [3] | Percent Control [4] | Percent Control [5] | Percent Control [6] | Percent Control [7] | Percent Control [8] | Percent Control [9] | Percent Control [10]
21 | COc1ccccc1-c1cc(/C=C2\C(=O)Nc3ncc(Br)cc32)cc(Br)c1O [GW442130X] | 100% | 100% | 100% | 42% | 100% | 95% | 100% | 87% | 100% | 100%
22 | NS(=O)(=O)c1ccc(N/N=C2\C(=O)Nc3ccc(-c4cnco4)cc32)cc1 [GW276655] | 100% | 86% | 84% | 58% | 91% | 76% | 66% | 75% | 77% | 87%
23 | NS(=O)(=O)c1ccc(Nc2ncc(-c3ccccc3)o2)cc1 [GW572399X] | 100% | 94% | 100% | 35% | 70% | 74% | 100% | 100% | 100% | 100%
24 | CC1=C(C(=O)Nc2ccc3[nH]ncc3c2)C(c2ccc3ccccc3c2)CC(=O)N1 (centres unmarked) [GSK270822A] | 86% | 89% | 84% | 86% | 83% | 100% | 100% | 66% | 79% | 100%
25 | O=C(Nc1n[nH]c2nc(-c3ccc(O)cc3)c(Br)cc12)C1CC1 [SB-725317] | 100% | 100% | 100% | 57% | 80% | 32% | 100% | 100% | 100% | 100%
26 | CCc1ccc(Oc2nccc(-c3c(-c4ccc(F)cc4)ncn3C3CCNCC3)n2)cc1 [SB-242719] | 95% | 94% | 98% | 76% | 20% | 78% | 99% | 92% | 100% | 100%
27 | CN1CCN(C(=O)c2ccc(NC(=O)Nc3ccc(N(C)c4ccnc(Nc5ccc(CS(C)(=O)=O)cc5)n4)cc3)cc2)CC1.Cl [GW830263A] | 76% | 100% | 85% | 4.3% | 100% | 85% | 77% | 100% | 100% | 100%
28 | COc1ccc2cc(-c3c(-c4ccncc4)nc(-c4ccc(S(C)(=O)=O)cc4C)n3C)ccc2c1 [SB-633825] | 91% | 80% | 73% | 74% | 12% | 84% | 22% | 91% | 95% | 42%
29 | CN(C)c1cc2c(Nc3ccc4c(cnn4Cc4ccccc4)c3)ncnc2cn1 [GW282974X] | 100% | 75% | 85% | 24% | 0% | – | 24% | 100% | 37% | –
30 | COc1cc2ncnc(Nc3ccc4c(cnn4Cc4ccccc4)c3)c2cc1OC.Cl [GW282449A] | 100% | 100% | 100% | 12% | 0% | 0% | 0% | 100% | 100% | 100%
31 | COc1cc2ncn(-c3cc(O[C@H](C)c4ccccc4Cl)c(C(N)=O)s3)c2cc1OC [GSK237701A] | 90% | 92% | 85% | 16% | 100% | 89% | 63% | 100% | 100% | 82%
32 | Cl.O=C(Nc1ccc(Oc2ccc3[nH]c(NC(=O)c4ccco4)nc3c2)cc1)Nc1cc(C(F)(F)F)ccc1F [GW683134A] | 31% | 99% | 87% | 3.2% | 79% | 77% | 100% | 100% | 100% | 90%
33 | CC1=C(C(=O)Nc2ccc3[nH]ncc3c2)C(c2ccc(Cl)c(Cl)c2)CC(=O)N1 (centres unmarked) [GSK299115A] | 100% | 98% | 94% | 99% | 92% | 100% | 36% | 72% | 76% | 77%
34 | Cl.O=C(O[C@H]1CN[C@H](C#Cc2cc3ncnc(Nc4ccc5c(cnn5Cc5ccccc5)c4)c3s2)C1)N1CCOCC1 [GSK200398A] | 100% | 100% | 96% | 100% | 0% | 10% | 0% | 100% | 100% | 100%
35 | CCS(=O)(=O)c1ccc(OC)c(Nc2ncc(-c3cccc(OC)c3)o2)c1 [GW580509X] | 100% | 100% | 100% | 3.3% | 77% | 54% | 100% | 100% | 100% | 100%
36 | NS(=O)(=O)c1ccc(N/N=C2\C(=O)Nc3ccc(C(=O)NCc4ccncc4)cc32)cc1 [GW300657X] | 93% | 98% | 100% | 16% | 80% | 53% | 93% | 100% | 88% | 87%
37 | CN(C)CCNC(=O)Nc1ccc(N(C)c2ccnc(Nc3ccc(CS(C)(=O)=O)cc3)n2)cc1.Cl [GW830900A] | 100% | 100% | 100% | 28% | 100% | 93% | 81% | 100% | 85% | 94%
38 | COc1cccc(-n2ncc3c(N/N=C/c4ccncc4)ncnc32)c1 [GW784752X] | 100% | 100% | 100% | 100% | 68% | 4.9% | 83% | 100% | 100% | 41%
39 | COc1cc(C=NNc2ncnc3c2cnn3-c2ccccc2)ccc1O [GW513184X] | 93% | 100% | 100% | 3.9% | 81% | 66% | 100% | 100% | 82% | 15%
40 | COc1cc(N2CCN(C(C)C)CC2)ccc1Nc1nc(Nc2ccc(F)cc2C(=O)NC[C@@H](O)CO)c2cc[nH]c2n1 [GSK1392956A] | 100% | 69% | 81% | 93% | 85% | 50% | 73% | 100% | 99% | 66%
